# High-throughput results as filed in PubChem.
# Shown are actives, neighbours in structure and some others; about 3% of the full set was active somewhere.
# ATG4B inh – ATG4B (human) cysteine protease inhibition; hit rate 0.51% among 340,000; inhibition, % at 8.33 µM; AID 504462; ATG4B cleavage of LC3-PLA2, NBD-HPC fluorescence, 1 h; Q9Y4P1; in the data active = inhibition above about 40%
# PAFAH1B3 FP inh – blocks human PAF acetylhydrolase 1B catalytic subunit 3 | Q15102 | recombinant PAFAH1B3, FP-rhodamine probe, fluorescence polarization | inhibition, % at 3.39 µM | hit rate 0.28% among 340,000;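 active = inhibition above the screen-wide average of all tested compounds plus 3 SD, cut at about 25% in these data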;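 also: 0% = enzyme with DMSO only and 100% = wells lacking PAFAH1B3 protein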
# Target sequence (Q15102 whole entry, looked up): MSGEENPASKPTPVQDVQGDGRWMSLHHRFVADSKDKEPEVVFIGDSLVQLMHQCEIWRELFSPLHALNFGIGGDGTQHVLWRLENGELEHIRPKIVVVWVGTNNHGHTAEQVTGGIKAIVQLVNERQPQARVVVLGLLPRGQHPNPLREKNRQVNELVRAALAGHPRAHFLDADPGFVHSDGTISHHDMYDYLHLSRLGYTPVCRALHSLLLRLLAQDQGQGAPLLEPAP
# PAFAH2 FP inh – PAFAH2 (human) inhibition. Q99487. hit rate 0.99% among 340,000. AID 492956. inhibition, % at 3.39 µM. recombinant PAFAH2, FP-rhodamine activity probe, fluorescence polarization;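 active = inhibition above the mean over all tested compounds plus 3 SD, cut at about 30% in these data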;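 also: inhibitors block probe labeling of enzyme so polarization drops; 0% = enzyme with DMSO and 100% = wells lacking PAFAH2 protein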
# PAFAH1B2 FP inh – PAFAH1B2 (human) inhibition; P68402; recombinant PAFAH1B2, FP-rhodamine activity probe, fluorescence polarization; inhibition, % at 3.39 µM; hit rate 1.2% among 340,000; AID 492953;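 active = inhibition above the mean of all tested compounds plus 3 SD, cut at about 24% in these data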;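 also: 0% = enzyme with DMSO and 100% = wells lacking PAFAH1B2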
# pPAFAH FP inh – inhibitors of human plasma PAF acetylhydrolase (pPAFAH); Q13093; recombinant pPAFAH, FP-rhodamine probe fluorescence polarization; hit rate 1.5% among 330,000; inhibition, % at 3.39 µM;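 active = inhibition above the mean inhibition across the screen plus 3 SD, cut at about 25% in these data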;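 also: inhibitors block binding of the rhodamine activity-based probe so polarization drops; 0% = enzyme with DMSO and 100% = wells lacking pPAFAH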
# DAGLB inhibitor – diacylglycerol lipase beta (human) inhibition. Q8NCG7. AID 504411. inhibition, % at 5.17 µM. HEK293T DAGLB membrane lysate, EnzChek fluorogenic substrate. hit rate 0.059% among 340,000; in the data active = inhibition above about 34%;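 also: 0% = enzyme with vehicle and 100% = wells lacking enzyme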
# * = called active by the depositor; . = no result shown.
SMILES,ATG4B inh,PAFAH1B3 FP inh,PAFAH2 FP inh,PAFAH1B2 FP inh,pPAFAH FP inh,DAGLB inhibitor
COC(=O)c1ccc(-n2cncn2)c([N+](=O)[O-])c1,6,2,2,3,5,3
O=C(c1cc2ccc([N+](=O)[O-])cc2oc1=O)N1CCOCC1,-8,-1,9,4,2,-3
CCCn1c(CN2CCN(C(=O)OCC)CC2)nc2cc(NC(=O)C(C)C)ccc21,0,3,-2,0,4,-1
COc1ccc(NC(=O)COC(=O)/C=C/c2ccccc2[N+](=O)[O-])cc1OC,-6,6,17,6,30*,3
COc1ccccc1N(Cc1ccccc1)S(=O)(=O)c1cccc(C(=O)O)c1,-1,8,-2,7,34*,5
O=C1NC[C@H](c2ccccc2)OC(=O)[C@H](Cc2ccc(F)cc2)CC/C=C/C[C@@H]1CC(=O)N(CCO)Cc1ccccc1,-16,11,-4,0,-2,1
CC(C)c1ccc(NC2CCCN(C(=O)CCN3CCCC3=O)C2)cc1 (stereo not drawn),6,-9,-1,-8,-6,-2
NS(=O)(=O)c1ccc(-c2ccc(/C=C3\SC(=S)N(C4CCS(=O)(=O)C4)C3=O)o2)cc1 (stereo not drawn),-9,5,5,5,25*,-7
CC1(C)CC(=O)c2cnc(N)nc2C1,-5,-1,0,0,-1,-2
CC1CCC(NC(=O)c2ccc(NC3=NC4CS(=O)(=O)CC4S3)cc2)CC1 (stereo not drawn),-3,5,-6,8,4,-1
Cc1ccc(N2CC(C(=O)Nc3nnc(SCC(N)=O)s3)CC2=O)cc1 (stereo not drawn),-6,3,5,0,5,0
Cc1ccc(S(=O)(=O)Nc2ccc(Nc3ccccc3)cc2)cc1,-3,13,3,12,29*,2
O=c1[nH]c(CCl)nc2cc(-c3ccc(F)cc3)sc12,0,3,0,29*,12,0
CC1=C(C(=O)N2CCOCC2)CC(CC(=O)NC2CCCC2)C(=O)N1Cc1ccc(F)cc1 (stereo not drawn),.,.,.,.,.,-1
Cc1ccc(C(=O)O/N=C(\N)Cc2ccc([N+](=O)[O-])cc2)c(Cl)c1,-3,8,26,4,5,-15
O=C1OC(c2ccccc2)=N/C1=C/c1cccc(OC(=O)c2cccs2)c1,3,2,-5,66*,0,4
COc1ccc(CNC(=O)Cc2c(C(=O)O)[nH]c3ccccc23)c(OC)c1,-2,8,-1,9,2,2
CCOC(=O)c1c(C)[nH]c2cc(Br)c(O)cc12,-13,6,1,6,10,-4
Cc1cc(NC(=O)CSCc2ccccc2)no1,-4,2,9,2,3,0
CCn1c(CSc2nnc(-c3cccnc3)n2-c2ccccc2C)nc2cc(C(=O)O)ccc21,.,.,.,.,42*,.
Cc1cc2cc(CNC(=O)c3ccc(S(=O)(=O)N4CCCCC4)cc3)ccc2n1C,-10,-2,-8,-4,31*,5
C[C@@H]1[C@H](O)C[C@@]23COC(=O)C2=CCC[C@@H]3[C@@]1(C)CC/C(=C/CO)CO,-8,4,6,7,-5,-2
O=C(CSc1nc2ccccc2o1)c1cc2ccccc2oc1=O,32,7,-3,4,26*,4
O=C(CCc1ccc(S(=O)(=O)N2CCOCC2)cc1)N/N=C/c1ccc(O)c(O)c1O,-2,13,5,3,28*,12
Cc1ccc(O)c(NC(=S)NC(=O)/C=C/c2ccco2)c1,2,7,-5,2,25*,1
SMILES,ATG4B inh,PAFAH1B3 FP inh,PAFAH2 FP inh,PAFAH1B2 FP inh,pPAFAH FP inh,DAGLB inhibitor
O=C(O)CCC(=O)NN1C(=O)c2ccccc2NC1c1ccc(F)cc1 (stereo not drawn),4,6,-2,4,-2,1
Cc1ccc(NC(C)c2cc(Cl)ccc2O)cc1 (stereo not drawn),-3,2,-4,28*,0,-1
Cc1ccc(NC(=O)CN(C)C(=O)c2ccc3[nH]c4c(c3c2)CC(C)CC4)cc1 (stereo not drawn),-21,7,-2,48*,4,-1
CCOC(=O)c1ccc(NC2=CC(=O)C(=O)c3ccccc32)cc1,-7,58*,38*,14,17,4
COc1ccc(C2=NN(c3nc(-c4ccc(CNC(C)=O)cc4)cs3)C(c3ccco3)C2)cc1 (stereo not drawn),-1,-10,-3,1,25*,4
CCCC(=O)Nc1c(-c2ccccc2Cl)c(=O)c2ccccc2n1C,-3,7,4,4,3,-3
CCOc1ccc(NC(=O)c2ccc(CNc3c(N4CCCC4)c(=O)c3=O)cc2)cc1,-8,2,1,-1,5,2
